Sfp PPTase inh: qHTS Assay for Inhibitors of Bacillus subtilis Sfp phosphopantetheinyl transferase (PPTase) | 4'-phosphopantetheinyl transferase ffp (Bacillus subtilis), Q9F4F7 | Biochemical Sfp PPTase activity, qHTS | Potency, µM, without a hit: largest response in the series, negative = inhibition, actives largely listed as inhibitors | 310,000 tested, 3.5% active | AID 1490, 2009;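 note: the enzyme is Sfp with the accession as filed and its product quenches rhodamine fluorescence; 0% = enzyme reaction without inhibitor and -100% = no enzyme wells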
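Compounds were incubated with enzyme (final 15 nM) for 15 min at room temperature before substrate addition started the reaction. Fluorescence at 525 nm excitation, 598 nm emission was recorded immediately and after 30 minutes.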
HP1b binding inh: HTS for Inhibitors of HP1-beta Chromodomain Interactions with Methylated Histone Tails; Chromobox protein homolog 1 (Homo sapiens), P83916; AlphaScreen HP1-beta / biotin-H3K9me3 peptide binding; Potency, µM (doses to about 114 µM), for inactives: at the highest dose activity change, negative = inhibition, usual class: inhibitors; 390,000 tested, 0.56% active; note: nearly all actives have a fitted effect of over 70% in size
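HP1-beta protein (50 nM final) preincubated 30 min at room temperature with biotinylated H3(1-18)K9me3 peptide (50 nM) in PBS pH 7.4, 0.01% Tween-20, then compound added for 30 min. AlphaScreen streptavidin donor/nickel chelate acceptor beads (10 ug/mL final), 30 min dark, luminescence read.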
JMJD2A Tudor: qHTS Assay for Inhibitors of JMJD2A-Tudor Domain | AlphaScreen JMJD2A-Tudor / H3K4me3 peptide binding | Potency, µM (doses to about 114 µM), inactives show at the top dose activity change, negative = inhibition, usual class: inhibitors | 390,000 tested, 4.4% active | AID 504339, 2011 | Lysine-specific demethylase 4A (Homo sapiens), O75164; note: % is set by controls: 0 for no effect and ±100 for the full control effect; nearly all actives have a fitted effect of over 50% in size
Target sequence (O75164 whole entry, looked up, the tested form may be a part): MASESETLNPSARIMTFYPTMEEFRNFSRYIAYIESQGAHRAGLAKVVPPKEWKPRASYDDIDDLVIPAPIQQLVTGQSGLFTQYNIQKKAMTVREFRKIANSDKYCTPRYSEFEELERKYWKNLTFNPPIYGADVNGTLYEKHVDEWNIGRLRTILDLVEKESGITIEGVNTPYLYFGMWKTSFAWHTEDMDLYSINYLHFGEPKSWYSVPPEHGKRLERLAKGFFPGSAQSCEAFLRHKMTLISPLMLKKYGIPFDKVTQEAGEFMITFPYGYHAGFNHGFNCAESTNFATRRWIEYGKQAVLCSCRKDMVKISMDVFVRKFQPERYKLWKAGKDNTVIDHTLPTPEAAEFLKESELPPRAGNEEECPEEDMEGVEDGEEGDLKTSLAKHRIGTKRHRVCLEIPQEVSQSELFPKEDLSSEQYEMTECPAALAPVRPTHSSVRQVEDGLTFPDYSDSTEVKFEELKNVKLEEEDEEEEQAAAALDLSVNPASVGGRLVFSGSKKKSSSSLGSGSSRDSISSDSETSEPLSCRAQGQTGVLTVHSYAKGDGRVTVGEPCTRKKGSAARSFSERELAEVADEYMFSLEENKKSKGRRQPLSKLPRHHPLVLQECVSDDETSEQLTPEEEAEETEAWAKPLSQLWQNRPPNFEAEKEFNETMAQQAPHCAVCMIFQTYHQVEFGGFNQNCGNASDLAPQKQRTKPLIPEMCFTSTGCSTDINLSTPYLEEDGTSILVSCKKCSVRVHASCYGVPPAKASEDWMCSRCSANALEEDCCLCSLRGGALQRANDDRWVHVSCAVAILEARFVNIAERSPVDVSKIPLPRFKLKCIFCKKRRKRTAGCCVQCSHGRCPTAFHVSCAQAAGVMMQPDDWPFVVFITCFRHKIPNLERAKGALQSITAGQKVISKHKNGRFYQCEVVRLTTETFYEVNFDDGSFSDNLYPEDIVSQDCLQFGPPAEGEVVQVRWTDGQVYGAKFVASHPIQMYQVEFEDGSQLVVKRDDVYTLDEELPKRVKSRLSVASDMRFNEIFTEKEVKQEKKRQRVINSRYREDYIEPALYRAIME
G9a inh: qHTS Assay for Inhibitors of Histone Lysine Methyltransferase G9a; Histone-lysine N-methyltransferase EHMT2 (Homo sapiens), Q96KQ7; G9a H3K9 monomethylation, AlphaScreen, 2 h; Potency, µM (highest dose often 102 µM), without a hit: at the top dose activity, negative = inhibition, actives largely listed as inhibitors; 350,000 tested, 8.8% active; AID 504332, 2011; note: % is set by controls: 0 for no effect and ±100 for the full control effect; nearly all actives have a fitted effect of over 75% in size
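Signal arises when biotinylated H3K9 peptide, once monomethylated, bridges streptavidin donor and antibody-captured acceptor beads. Enzyme at 20 nM was preincubated 15 min with test compounds; peptide 500 nM and SAM 20 uM then reacted for 2 h.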
BAZ2B inh: qHTS Assay for Inhibitors of BAZ2B; AlphaScreen BAZ2B-H3K14Ac peptide displacement; 360,000 tested, 4.4% active; Potency, µM (top dose mostly 114 µM), for inactives: at the top dose activity change, negative = inhibition, usual class: inhibitors; Bromodomain adjacent to zinc finger domain protein 2B (Homo sapiens), Q9UIF8; note: % is set by controls: 0 for no effect and ±100 for the full control effect; nearly all actives have a fitted effect of over 60% in size
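Multi-concentration screen (max 110 uM) measuring displacement of acetylated histone H3 peptide from BAZ2B by AlphaScreen, using 50 nM protein, 50 nM peptide and 10 ug/mL streptavidin donor plus Ni-chelate acceptor beads.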
Starred values were filed as active, the others as inactive; ? = inconclusive; · = no result shown; ! = not confirmed by another sample; [ ] = another dose, or the depositor's remark. In the library only some 12% were active in any assay of this set; here they are far more common. Calls come from the whole dose curve; as a rule, active = well fitted curve in the direction sought with a large enough effect; inconclusive = small, poorly fitted or top-dose-only effect, or another doubt; inactive = no such curve, though single readings can be large; an effect the other way counts as inactive or inconclusive. Potency is the fitted concentration of half-maximal effect.

SMILES | Sfp PPTase inh | HP1b binding inh | JMJD2A Tudor | G9a inh | BAZ2B inh
NC1=NC(=O)C(CC(=O)Nc2ccc3c(c2)OCO3)S1 (centres undefined) | 14% | 28% | -13% | 50µM* | -33%
Oc1cc(-n2cccn2)c(O)cc1-n1cccn1 | 5µM* | 2.8µM* | 0.79µM* | 0.71µM* | 32µM*
CCOc1ccc2c(c1)[N+](C)(C)C(C)(C)C=C2C | 13% | 3% | 18µM* | ? | -16%
O=[N+]([O-])c1ccc(Cl)c(C2Nc3cccc4cccc(c34)N2)c1 | ? | ? | 25µM* | 13µM* | 18µM*
COc1ccc(CCC(=O)OCC(=O)c2c(N)n(CC(C)C)c(=O)n(C)c2=O)cc1 | 5% | 10% | -14% | 79µM* | ?
Cc1cc(C(=O)COc2nncc3ccccc23)c(C)n1C | 12% | -2% | -10% | 79µM* | -8%
Cc1ccc(NC(=O)CCCN2C(=O)c3cccc4cccc(c34)C2=O)cc1 | -24% | 0% | 79µM* | 46%[59 µM] | 0%
O=C(NCCCN1CCOCC1)c1cc(-c2ccco2)nc2ccccc12 | · | -6% | 50µM* | · | ·
COC(=O)c1ccc(Cl)cc1NC(=O)N(Cc1ccc(C)o1)C1CCN(C(C)=O)CC1 | · | -2% | -26% | -9%[59 µM] | -27%
Cc1ccc2nc(N(CCCN(C)C)C(=O)c3ccc(S(=O)(=O)N4CCCCCC4)cc3)sc2c1 | -20% | -4% | ? | -28% | ?
CC(=O)c1ccc(NC(=O)CSc2nnc3ccc(-c4ccccn4)nn23)cc1 | · | 16% | -3% | 9% | -12%
CCOc1ccc(NC(=O)Cn2nc(-c3ccncc3)ccc2=O)cc1 | · | 13%[57 µM] | -3% | 12%[59 µM] | 5%
CCn1c(C)c(C)c2cc(C(=O)NCCCN3CCCC3)ccc21 | -4% | 3% | 50µM* | 56µM* | -18%[57.1 µM]
COc1ccc(NCc2n[nH]nc2-c2ccccc2)cc1Cl | 16% | -16% | ? | ? | 40µM*
Cc1nn(-c2ccccc2)c(C)c1/C=N\N1CCN(c2ccc(Cl)cc2)CC1 | 25µM* | ? | 28µM* | ? | 32µM*
CCCN1CNc2c(c(=O)[nH]c(=S)n2CCc2ccccc2C)C1 | · | 34% | -16% | · | ·
O=C(C1CCCN(Cc2ccc3c(c2)OCO3)C1)N1CCCC1 (centres undefined) | -12% | ? | 40µM* | 10µM* | 56µM*
Nc1nc(CN2CCCCC2)cs1 | 18% | 25% | -8% | -50%[59 µM] | 5%
O=C(CCc1ccc(O)c(O)c1)N/N=C/c1cc2c(cc1[N+](=O)[O-])OCO2 | 40µM* | ? | 40µM* | 3.5µM* | 45µM*
COc1ccc(OC)c(NC(=O)CN(C)S(=O)(=O)c2ccc3[nH]c4c(c3c2)CCCC4)c1 | · | ? | ? | 13µM* | ?
Cc1cc(NC(=O)CN2CCN(c3cccc(Cl)c3)CC2)no1 | 13% | 16% | -14% | -4% | -18%
Cc1nc(Oc2ccccc2C)c2oc3ccccc3c2n1 | · | 51% | 12% | 21%[59 µM] | 20%
CNC(=S)NNC(=O)COc1ccccc1C | -3% | 38% | 20µM* | 32µM* | -35%
CC(=O)[O][Al][O]C(C)=O | 21% | · | · | 31%[59 µM] | ·
COC(=O)C1(CC(C)C)C=C2C(=C(c3ccccc3)C(=O)C2C)CN1 (centres undefined) | -5% | · | · | · | ·
SMILES | Sfp PPTase inh | HP1b binding inh | JMJD2A Tudor | G9a inh | BAZ2B inh
Cc1ccc2nc(SCC(=O)O)nc(C)c2c1 | -6% | 24% | -13% | -41%[2.33 µM] | 14%
CC1(C)C(c2ccccc2)=[N+]([O-])C2(CCCCC2=O)N1O (centres undefined) | 24% | 31% | -3% | 7.9µM* | 3%
COc1cc(OC)cc(C(=O)/C=C2\Sc3ccccc3N2C)c1 | 50µM* | 35% | 15% | · | 40%
CC(C)C(NC(=O)Cc1ccccc1)C(=O)N1CCN(c2cccc(Cl)c2)CC1 (centres undefined) | · | 17% | -13% | 6%[2.33 µM] | -5%
CO/N=C(\C(=O)N[C@@H]1C(=O)N2C(C(=O)O)=C(COC(N)=O)CS[C@H]12)c1ccco1 | -11% | 15% | 25µM* | ? | -6%
N#Cc1c(Nc2cccc(F)c2)sc(C(=O)c2ccc(Cl)cc2)c1N | · | 5% | -15% | 11µM* | ?
CCC(C)NC(=O)CSc1ccc(S(=O)(=O)N(C)C2CCCCC2)cn1 (centres undefined) | · | 38% | 0% | · | ·
CCC(=O)OCCCNc1nc(-c2ccc(Cl)cc2)nc2ccccc12 | · | 91% | 43% | -6%[59 µM] | 29%
Cc1cc(=O)[nH]c(N/N=C/CCc2ccccc2)n1 | ? | 24% | -19% | -23% | 6%
CC(=O)O[C@H]1Cc2ccccc2N(C(N)=O)c2ccccc21 | 5% | · | · | 2%[59 µM] | ·
CCOC(=O)N1CCN(C(=O)/C=C/c2c(C)nn(-c3ccc(F)cc3)c2Cl)CC1 | 3% | 37% | -14% | 5% | -11%
CSc1ccc(CCNC(=O)c2cc3cc4cc(C)ccc4nc3s2)cc1 | · | 14%[57 µM] | ? | -4%[59 µM] | 2%
COc1ccc(CC(=O)NCc2ccc3c(c2)cc(C)n3C)cc1 | 18% | 25% | -13% | -30% | -23%
CC(C)(C)n1nnnc1C(c1cccnc1)N(Cc1ccccc1)Cc1ccco1 (centres undefined) | 1% | 7% | -21% | 34%[12.7 µM] | -5%
O=C(CSc1nnc(-c2ccccc2O)n1-c1ccccc1)Nc1cccc(C(=O)O)c1 | -3% | 18% | -3% | 50µM* | ?
CC(=O)NCCNc1ncncc1-c1ccccc1C | ? | · | · | -21%[0.501 µM] | ·
O=C(CCCSc1ccccc1)Nc1ccc(Cl)c(S(=O)(=O)N2CCOCC2)c1 | · | 10% | -32% | -42%[12.7 µM] | 7%
CC1=C(C(=O)OC2CCCCCC2)C(c2ccc(Cl)cc2Cl)CC(=O)N1 (centres undefined) | · | 11% | -17% | 7%[59 µM] | 0%
CC1c2cccc(O)c2C(O)=C2C(=O)[C@]3(O)C(O)=C(C(N)=O)C(=O)C(N(C)C)C3C(O)C21 (some centres undefined) | -5% | · | · | ? | ·
COC(=O)C/C=C\[C@@H](C)[C@@H](/C=N\O[C@@H](C)c1cn([C@H](CO)Cc2ccccc2)nn1)NS(=O)(=O)c1ccc(C)cc1 | 2% | · | · | · | ·

Assay outcomes: PubChem, National Center for Advancing Translational Sciences (NCATS)
